The sample as a whole holds a higher share of hits than the screen did.
FBPA Giardia inh – Giardia lamblia aldolase inhibition. A8B2U2. purified Giardia FBPA. Potency, µM (titrated, usually from 59.6 µM), inactives show top-dose activity, negative = inhibition, actives largely listed as inhibitors. 0.71% of 290,000 active. AID 2451; further: potency means the concentration at half of the fitted maximal effect; on the % scale 0 is the no-effect control and ±100 the full control effect; nearly all actives have a fitted effect of over 55% in size
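Giardia FBPA (40 nM reagent) was preincubated 10 min at RT with compound (up to 57.5 uM final), then substrate plus GAPDH/TPI/NAD/arsenate coupling system with diaphorase/resazurin was added; resorufin fluorescence (525/598 nm) was read after 20 min.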
CHX counter – affects cycloheximide protein synthesis inhibition readout, counter-screen | cell reporter, cycloheximide protein synthesis inhibition counterscreen | max response, % | 12% of 300,000 active; in the data active means max response mostly above about 13%, no sharp cut-off; inactive means mostly below about 14%; further: read at 38.3 µM for the half of the compounds with a filed dose; 0% is about no effect
RE007 growth inh – less growth of the S. pombe RE007 Vpr strain. S. pombe RE007 Vpr strain, BacTiter-Glo ATP luminescence, 24 h. Potency, µM (doses to about 92.2 µM), for the others: at the top dose activity change, negative = less growth, hits mostly inhibitors. 0.21% of 360,000 active; active means well fitted falling curve with a large enough effect; inconclusive means small, poorly fitted or top-dose-only effect; inactive means no such curve, though single readings can be large or run the other way; further: potency means the concentration at half of the fitted maximal effect; on the % scale 0 is the no-effect control and ±100 the full control effect; nearly all actives have a fitted effect of over 50% in size
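Fission yeast RE007 carrying one integrated HIV-1 vpr copy, seeded at OD 0.01 in PMG+AL medium with 23 nL pinned compound. Grown 24 h at 30 degrees; viability read by BacTiter-Glo luminescence after 5 min.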
Shiga inhibitor – Shiga toxin inhibition; Vero cells, Shiga toxin protein synthesis inhibition reporter; inhibition, % at 38.7 µM; 9.2% of 290,000 active; AID 2315; in the data active means inhibition mostly above about 28%, no sharp cut-off; inactive means mostly below about 43%; further: 0% is about no effect
TbPYK inhibitor – blocks Trypanosoma brucei pyruvate kinase; TbPYK enzyme, Kinase-Glo Plus ATP luminescence, 45 min; Potency, µM (titrated, usually from 76.8 µM), without a hit: at the highest dose activity, negative = inhibition, actives largely listed as inhibitors; 0.12% of 410,000 active; Q57TT1; further: potency means the concentration at half of the fitted maximal effect; on the % scale 0 is the no-effect control and ±100 the full control effect; nearly all actives have a fitted effect of over 50% in size
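Activity of T. brucei pyruvate kinase was followed by Kinase-Glo Plus luminescence after the enzyme reacted 45 min at room temperature with 130 uM ADP (final) and substrate. Test compounds were added before ADP at multiple concentrations.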
LmPK inhibitor – LmPK (Leishmania mexicana) enzyme inhibition. 0.37% of 290,000 active. Potency, µM (series often up to 57.5 µM), for inactives: at the highest dose activity change, negative = inhibition, usual class: inhibitors. purified LmPK, Kinase-Glo ATP luminescence, 1 h; further: potency means the concentration at half of the fitted maximal effect; on the % scale 0 is the no-effect control and ±100 the full control effect
Target sequence (Q27686 whole entry, looked up): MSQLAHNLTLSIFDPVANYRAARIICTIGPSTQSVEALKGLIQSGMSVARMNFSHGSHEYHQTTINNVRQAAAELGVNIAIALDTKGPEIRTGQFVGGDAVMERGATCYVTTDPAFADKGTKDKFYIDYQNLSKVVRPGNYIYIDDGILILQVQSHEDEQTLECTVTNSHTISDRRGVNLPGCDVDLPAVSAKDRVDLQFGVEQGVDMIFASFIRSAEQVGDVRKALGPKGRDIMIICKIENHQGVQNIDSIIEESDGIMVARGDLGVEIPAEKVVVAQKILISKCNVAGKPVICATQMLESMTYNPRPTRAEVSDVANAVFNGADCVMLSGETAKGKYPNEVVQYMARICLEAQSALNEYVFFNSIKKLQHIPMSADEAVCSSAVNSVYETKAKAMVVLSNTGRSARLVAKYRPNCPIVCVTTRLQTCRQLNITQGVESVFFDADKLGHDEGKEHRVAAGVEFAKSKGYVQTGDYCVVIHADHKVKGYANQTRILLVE
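Kinase-Glo luminescence read after 1 h RT reaction of 0.1 nM LmPK with 0.5 mM PEP and 0.1 mM ADP. Activity scaled between uninhibited and enzyme-free controls.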
Active calls of the source: *; ? = inconclusive; · = no result shown; + = active, no number; [ ] = another dose, or the depositor's remark. Unless noted, the call rests on the fitted dose curve; in most records, active means well fitted curve in the direction sought with a large enough effect; inconclusive means small, poorly fitted or top-dose-only effect, or another doubt; inactive means no such curve, though single readings can be large; an effect the other way counts as inactive or inconclusive.

SMILES | FBPA Giardia inh | CHX counter | RE007 growth inh | Shiga inhibitor | TbPYK inhibitor | LmPK inhibitor
CC(C)COc1ccccc1C1CC(=O)Nc2cc3c(cc21)OCO3 (configuration not stated) | · | · | · | · | 4% | ·
COc1ccc(C(=O)Nn2cnc3scc(-c4cccs4)c3c2=O)c(O)c1 | 1% | 31* | 29% | 116* | 9% | -5%
COc1ccc(CCNC(=O)C2CC(c3cccc([N+](=O)[O-])c3)=NO2)cc1 (configuration not stated) | 10% | 47* | -6% | 160* | -4% | -8%
Cc1cc(C(=O)COc2ccccc2Cl)c(C)n1-c1ccc2c(c1)OCO2 | -12% | 53* | 2% | 93* | 0% | -6%
COc1ccc(C(=O)N/N=C(\C)c2cccc(NC(=O)c3ccc(F)cc3)c2)c(OC)c1 | · | 26* | 1% | 15 | -5% | -6%
O=[N+]([O-])c1cc(C=NN2CCCCCC2)ccc1Cl | · | · | -19% | · | -3% | ·
O=C(/C=C/[C@H]1O[C@@H](n2ccc(=O)[nH]c2=O)[C@H](O)[C@@H]1O)NCCN1CCCC1 | · | · | 6% | · | -4% | ·
COc1ccc(C(=O)CNc2ccc(C)cc2C)cc1 | 3% | 25* | -17% | 29 | 5% | 7%
CCC12CN3CC(C)(CN(C1)C3c1ccccc1C)C2=O (configuration not stated) | · | · | · | · | 0% | ·
COc1ccc(-c2nsc(SCC(=O)NCC3CCCO3)n2)cc1 (configuration not stated) | -4% | 32* | -4% | 65* | -10% | 0%
Cc1cccc2c1ncc1c(=O)n(-c3ccccc3)[nH]c12 | 2% | 30* | 11% | 90* | -5% | 4%
CCCCC(=O)Nc1c(C(=O)N2CCN(c3ccccc3F)CC2)oc2ccccc12 | · | · | · | · | 3% | ·
CC(=O)CSc1nnc(-c2ccc3c(c2)OCO3)o1 | 3% | 20* | -26% | 36* | -7% | ?
CC(Sc1nc(N)cc(=O)[nH]1)C(=O)N1CCOCC1 (configuration not stated) | · | · | -7% | · | -1% | ·
O=C(COc1ncnc2ccccc12)Nc1cc([N+](=O)[O-])ccc1F | 0% | 5 | -1% | -12 | -3% | -1%
O=c1c2ccccc2[nH]c(=S)n1-c1ccc2c(c1)OCCO2 | -6% | 45* | -8% | 99* | -2% | -3%
CC(NC(=O)CNC(=O)OCc1ccccc1)C(=O)N1CC(O)CC1C(=O)OCc1ccccc1 (configuration not stated) | 5% | -4 | 5% | 15 | 0% | 4%
COCCNC(=O)C1CCCN(C(=O)c2cccnc2Oc2ccccc2)CC1 (configuration not stated) | · | · | -5% | · | -1% | ·
OCC1(CCOc2ccccc2)CCN(Cc2nc3ccc(F)cc3[nH]2)CC1 | 0% | -2 | 41% | 21 | -2% | 3%
Cc1cccc(N2CCN(S(=O)(=O)c3nnc(NC(=O)c4ccc(Cl)cc4)s3)CC2)c1 | · | · | · | · | 1% | ·
O=C(COC(=O)c1cccc(S(=O)(=O)N2CCOCC2)c1)c1ccccc1 | -2% | 40* | 0% | 100* | -17% | 5%
O=C(c1ccc2c(c1)OCO2)N1CCN(c2ccccc2F)CC1 | 7% | 22* | 3% | 29 | 2% | 6%
CCc1ccc(NC(=O)CSc2ccc(-c3ccco3)nn2)cc1 | -1% | 17* | -3% | 24 | -11% | -2%
Cc1ccsc1/C=N/NC(=O)c1cc(-c2ccncc2)nc2ccccc12 | -2% | -1 | 2% | -3 | -5% | 0%
Cc1nccc2oc(=O)c(NC(=O)c3ccc(Cl)cc3)cc12 | 1% | 23 | ? | 21 | -14% | -3%
SMILES | FBPA Giardia inh | CHX counter | RE007 growth inh | Shiga inhibitor | TbPYK inhibitor | LmPK inhibitor
OC[C@H]1O[C@@H](c2nc3ccc(-c4nc(-c5ccc(Br)cc5)no4)cc3[nH]2)C[C@@H]1O | · | · | -4% | · | -2% | ·
O=C(c1ccccc1F)N1CCCc2ccccc21 | -6% | 29* | 1% | 55* | -7% | 0%
COc1ccc(NC(=S)Nc2cccc3ccccc23)cc1OC | -29% | 30* | 5% | 18 | 1% | 5%
CN1CCN(c2ccc([N+](=O)[O-])c3no[n+]([O-])c23)CC1 | ? | -1 | 32µM* | -5 | -24% | -22%
CC(=O)c1ccc2c(c1)OCCOCCOCCOCCOCCO2 | 1% | -2 | 3% | 49 | -9% | -2%
O=C(CS(=O)(=O)c1ccccc1)N1CCCCCC1 | -7% | 17* | 2% | 53* | 1% | -7%
COc1ccccc1NC(=O)c1ccc(NC(=O)CSc2nc(N)cc(=O)[nH]2)cc1 | · | · | 12% | · | -3% | ·
Cc1ccc2cc(-c3noc(C(C)(C)C)n3)c(=O)[nH]c2c1 | 1% | -1 | 25% | 2 | -7% | 0%
Cc1ccc(OCCN2C(=O)c3ccccc3C2=O)c([N+](=O)[O-])c1 | -5% | 64* | 4% | 106* | 2% | 0%
CS(=O)(=O)c1ccc2nc(NC(=O)c3ccco3)sc2c1 | 8% | 36* | -17% | 40* | -11% | ?
CC(C)Oc1ncnc2c1[nH]c1ccccc12 | -3% | 30* | -18% | 39* | 4% | -6%
CCOc1ccc(N(CC(=O)Nc2ccccc2OC)S(C)(=O)=O)cc1 | 12% | 9 | 6% | 14 | -14% | -5%
CC1CCN(c2nc3ccc(C(=O)N4CCN(Cc5ccc6c(c5)OCO6)CC4)cc3s2)CC1 | -3% | 136* | -15% | + | 1% | 7%
Cc1cccc(N(C)S(=O)(=O)c2c[nH]c3ccc([N+](=O)[O-])cc23)c1 | · | -8 | 9% | -6 | 2% | -6%
N/C(=N\OC(=O)CCc1ccccc1)c1ccccc1Cl | 1% | 28* | -4% | 107* | 2% | -2%
Cc1ccc(OCC(O)CN2CCOCC2)c(C)c1 (configuration not stated) | -28% | 31* | -5% | · | 9% | 0%
CCCN1CCC(=O)N([C@H](CO)c2ccccc2)CC1 | 3% | -1 | 22% | -4 | -2% | -4%
Cc1ccc2nc(/C(C#N)=C/c3ccccc3C(=O)O)[nH]c2c1 | -2% | 18* | -17% | 55 | -6% | -1%
O=C1CS/C(=N/N=C/c2ccccc2)N1Cc1ccco1 | 0% | 25* | -22% | 45* | 5% | 0%
CCCNC(=O)COCc1cc(-c2ccc(F)cc2)on1 | · | · | · | · | -2% | ·
COc1ccc(OCc2cc(C(=O)N(C)C3CCOC3)no2)c(Cl)c1 (configuration not stated) | · | 27* | 10% | 43 | -2% | 0%
N/C(=N\OC(=O)CCc1ccccc1)c1ccc(Br)cc1 | 0% | 38* | -16% | 71* | 2% | -5%
O=C(Nc1ccccc1)c1ccc(C(=O)Nc2ccccc2)nc1 | -2% | 16 | 19% | 49* | -21% | -11%
CCc1nnc(NC(=O)c2ccc(Cl)nc2)s1 | ? | 32* | -1% | 75* | -2% | -3%
CCC(=O)N1Cc2cc(C(=O)Nc3nccs3)nc(-c3cccc(-c4ccccc4OC)c3)c2[C@@H]1CCO | · | · | 18% | · | -4% | ·
COC(=O)c1ccc(C(/C=C/[C@@H](C)C(=O)NCc2ccc(OC)c(O)c2)NC(=O)OCc2ccccc2)cc1 (some centres not stated) | -5% | · | · | · | · | ·
COc1ccc(CNC(=O)c2cc3ccccc3oc2=O)cc1 | 6% | -2 | 6% | 3 | 8% | -5%
CN(CCOc1ccc(Cl)c(Cl)c1)Cc1ccccc1 | ? | -3 | -18% | · | -11% | 5%
O/N=C/c1ccc2ccccc2c1 | 13% | 21* | 21% | 56 | 2% | 1%
O=C(Cn1nnc(-c2ccccc2Cl)n1)N1CCCCC1 | 4% | 27* | 12% | 110* | -5% | 0%

Screens from PubChem BioAssay.
